Experimental data: PubChem BioAssay (NCATS)
Records with an inconclusive call do not appear. The source made the active and inactive calls. Unless noted, calls follow the shape of the dose curve; as a rule, active = well fitted curve in either direction with a large enough effect (not every such curve was filed as active); inconclusive = small, poorly fitted or top-dose-only effect, or another doubt; inactive = flat fitted curve, though single readings scatter.

Assays:
[1] = target: Lysosomal acid glucosylceramidase (Homo sapiens) (UniProt P04062); assay: Glucocerebrosidase-p2 (AID 348; in the data active = potency below about 10 µM; also: potency is read from the fitted curve at half-maximal effect); conditions: purified GBA, blue fluorogenic substrate, 40 min
How it was run: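 Normal human glucocerebrosidase (0.2 nM) with blue fluorogenic substrate (80 uM final) in citrate/phosphate pH 5.9 with 10mM sodium taurocholate, 0.01% tween-20; 40 min RT, NaOH/glycine stop; fluorescence Ex 365/Em 440; AC50 from a titration from 0.6 nM upwards.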

[2] = AP1 Signaling Pathway (AID 357); conditions: ME-180 AP-1-bla reporter, EGF-induced, beta-lactamase ratio, 5 h; at 7.69 µM (top of the series) unless noted;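 also: ME-180 reporter cells stimulated with EGF at its EC50 level; % is scaled to controls: 0 for no effect and ±100 for the full control effect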
How it was run: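 A ratiometric CCF4 readout (405 nm excitation; 460 and 530 nm emission) quantified AP-1-driven beta-lactamase in ME-180 cells after 5 h with compound and EC50 EGF; AC50 values were derived for activators and inhibitors.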

[3] = Stat Signaling Pathway (AID 446); conditions: ME-180 SIE beta-lactamase reporter, IL-6 stimulated, 5 h; at 7.69 µM (top of the series) unless noted;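 also: ME-180 cervical cancer cells given 40 pM IL-6 alongside compound; SIE-controlled beta-lactamase reporter measured as 460/530 nm FRET emission ratio; % is scaled to controls: 0 for no effect and ±100 for the full control effect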
How it was run: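 Compound effects on IL-6-induced STAT reporter activity were measured in ME-180 cells. After overnight culture, cells were co-treated with 40 pM IL-6 for 5 hrs before beta-lactamase substrate loading at room temperature.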

[4] = target: Glucocorticoid receptor (Homo sapiens) (UniProt P04150); assay: GR-EFC Redistribution (AID 451; calls by dose curve; also: potency is read from the fitted curve at half-maximal effect); conditions: CHO-K1 GR-EFC translocation, beta-gal luminescence, 2 h
How it was run: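 CHO-K1 cells stably expressing nuclear-localized β-gal enzyme acceptor and GR fused C-terminally to the enzyme donor fragment; ligand-driven nuclear translocation restores β-gal by complementation. Compounds titrated up to 46 uM final, 2 h at 37 °C; luminescence read.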

[5] = target: Mitogen-activated protein kinase 10 (Mus musculus) (UniProt Q61831); assay: JNK3 AlphaScreen Assay (AID 530); conditions: JNK3 lysate, c-Jun phosphorylation; series mostly up to 57.1 µM;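 also: kinase came from lysate of stimulated human HepG2 cells; signal reports phosphorylation of biotinylated GST-cJun 1-79 at Ser73 with 10 µM ATP; % is scaled to controls: 0 for no effect and ±100 for the full control effect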
How it was run: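 Phosphorylation of biotinylated GST-cJun(1-79) at Ser73 is measured by AlphaScreen proximity luminescence. Enzyme is JNK3 in HepG2 lysates activated with interleukin-1beta and tumor necrosis factor alpha; ATP is 10 uM final.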

[6] = target: 3',5'-cyclic-AMP phosphodiesterase 4B (Homo sapiens) (UniProt Q07343); assay: qHTS Assay for Inhibitors of PDE-IV (AID 607; active = well fitted activation curve with a large enough effect in the main read-out, with a control signal flat, not every such curve was filed as active; also: % of control where 0% means no effect); conditions: HEK293 ACTOne CNG channel cells, membrane potential fluorescence; series mostly up to 22.9 µM
How it was run: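 ACTOne HEK293 cells carry a modified cAMP-gated CNG channel and express endogenous PDE4; plated 1000 cells/well, compounds up to 22.9 uM final. Membrane-potential dye fluorescence (ex 535/em 590) was read; parental cells received 10 uM forskolin + 100 uM RO 20-1724.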

[7] = qHTS Assay for Lipid Storage Modulators (AID 1519; calls by dose curve); conditions: Drosophila S3 cells, BODIPY lipid droplet/cell ratio, laser cytometry, cells loaded with oleic acid; for activity change, negative = inhibition: at 57.5 µM (top of the series)
How it was run: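 Cells seeded at 5,000 per well were treated with compounds over a concentration series and loaded with oleic acid (400 uM, as added). Lipid droplet fluorescence (488 nm excitation, 500-530 nm channel) was read by laser-scanning cytometry and normalized to 20 uM Triacsin C.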

[8] = Primary qHTS for small molecule stabilizers of the endoplasmic reticulum resident proteome: Secreted ER Calcium Modulated Protein (SERCaMP) assay (AID 1508630; active = well fitted curve in the direction sought with a large enough effect; an effect the other way counts as inactive or inconclusive; also: % is scaled to controls: 0 for no effect and ±100 for the full control effect); conditions: SH-SY5Y GLuc-SERCaMP (Gaussia luciferase released on ER calcium loss) secretion, thapsigargin, luminescence; series mostly up to 38.4 µM
How it was run: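 The SH-SY5Y reporter protocol was run at 3 concentrations up to 38.3 uM (primary) or 11 concentrations (follow-up): 16 h compound, 100 nM thapsigargin for 4 h, then extracellular luciferase luminescence.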

[9] = target: Cytochrome P450 1A2 (Homo sapiens) (UniProt P05177); assay: p450-cyp1a2 (AID 410; calls by dose curve; also: potency is read from the fitted curve at half-maximal effect;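 as to activity change, negative = inhibition: -100% = full effect of reference inhibitor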); conditions: recombinant CYP1A2, luciferin-ME demethylation, luminescence; series mostly up to 57 µM
How it was run: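 O-Demethylation of luciferin 6' methyl ether by human CYP1A2 is monitored as luciferase luminescence. Substrate sits at Km (100uM); enzyme is 20nM. Values are scaled to 57 uM furafylline as maximal inhibition.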

[10] = NFAT Signaling Pathway (AID 444); conditions: Jurkat NFAT-bla M1, carbachol, beta-lactamase ratio, 5 h; at 7.69 µM (top of the series) unless noted
How it was run: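 Jurkat cells carrying an NFAT-driven β-lactamase reporter and co-transfected muscarinic M1 receptor were treated with compound plus carbachol (1 uM final, an EC50 level) for 5 h at 37 °C. CCF4 loading followed for 1 h at RT; 460/530 nm ratio gave %activity.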

[11] = target: Glucocorticoid receptor (Homo sapiens) (UniProt P04150); assay: GR-GFP Redistribution (AID 450;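 active = compounds whose dose series gives a full or clear partial fitted curve of increased nuclear translocation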; also: potency is read from the fitted curve at half-maximal effect); conditions: U2OS GR-GFP nuclear translocation, laser cytometry, 2 h
[12] = target: Cytochrome P450 3A4 (Homo sapiens) (UniProt P08684); assay: qHTS Assay for Activators of Cytochrome P450 3A4 (AID 885; active = well fitted curve in the direction sought with a large enough effect; an effect the other way counts as inactive or inconclusive; also: nearly all actives have a fitted effect of over 65% in size); conditions: recombinant CYP3A4, Luciferin-PPXE luminescence, 60 min; series mostly up to 57.1 µM
How it was run: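 CYP3A4 activity: Luciferin-PPXE O-dealkylation, 25uM substrate, 200mM KPO4, RT throughout. Read-out is luciferase luminescence; higher values reflect activation.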

[13] = Confirmation and Secondary Assay for Modulators of Hemoglobin Beta Chain Splicing at IVS2 654 locus (AID 910; active = well fitted curve in the direction sought with a large enough effect; an effect the other way counts as inactive or inconclusive;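 also: per-well total GFP intensity by laser scanning cytometry after 2-day treatment; % of control where 0% means no effect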); conditions: HeLa EGFP-654 splicing reporter, GFP fluorescence, 48 h; series mostly up to 38.3 µM
How it was run: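 HeLa cells stably carrying EGFP interrupted by mutant beta-globin IVS2-654 intron (CMV-driven) were treated with compound for 2 days at 37C; corrected splicing was scored as total peak GFP intensity per well (488 nm excitation, 500-520 nm emission).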

[14] = Confirmation and Secondary Assay for Modulators of Hemoglobin Beta Chain Splicing at IVS2 705 locus (AID 930; active = well fitted curve in the direction sought with a large enough effect; an effect the other way counts as inactive or inconclusive;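 also: HeLa cells stably expressing the EGFP-705 splicing reporter; % of control where 0% means no effect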); conditions: HeLa EGFP-705 splicing reporter, GFP fluorescence, 48 h; series mostly up to 38.3 µM
How it was run: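 Restored EGFP fluorescence after 2-day compound exposure reports splicing correction in IVS2-705 EGFP reporter HeLa cells; positive control was 500 nM splice-blocking PNA oligo. Signal measured as well total peak GFP intensity (488 nm excitation).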

[15] = qHTS Assay for Identification of Small Molecule Agonists for Hypoxia Response Element Signaling Pathway (AID 914; active = well fitted activation curve with a large enough effect in the signal ratio, with a control signal flat, not every such curve was filed as active; the % refers to the signal ratio; also: % of control where 0% means no effect); conditions: ME-180 (cervical carcinoma) HRE-bla reporter, beta-lactamase ratio, CoCl2, 17 h; activation: stronger effect = higher value
How it was run: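 AC50 values come from titration-series %Activity, taken as the 460/530nm ratio of CCF4 fluorescence (excitation 405nm). CellSensor HRE-bla ME-180 cells were treated 17 hours at 37 C with compound plus an EC50 level of CoCl2.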

[16] = measured here: cell count channel max response
[17] = measured here: lipid channel max response

3',5'-cyclic-AMP phosphodiesterase 4B (Homo sapiens), sequence (Q07343 whole entry, looked up): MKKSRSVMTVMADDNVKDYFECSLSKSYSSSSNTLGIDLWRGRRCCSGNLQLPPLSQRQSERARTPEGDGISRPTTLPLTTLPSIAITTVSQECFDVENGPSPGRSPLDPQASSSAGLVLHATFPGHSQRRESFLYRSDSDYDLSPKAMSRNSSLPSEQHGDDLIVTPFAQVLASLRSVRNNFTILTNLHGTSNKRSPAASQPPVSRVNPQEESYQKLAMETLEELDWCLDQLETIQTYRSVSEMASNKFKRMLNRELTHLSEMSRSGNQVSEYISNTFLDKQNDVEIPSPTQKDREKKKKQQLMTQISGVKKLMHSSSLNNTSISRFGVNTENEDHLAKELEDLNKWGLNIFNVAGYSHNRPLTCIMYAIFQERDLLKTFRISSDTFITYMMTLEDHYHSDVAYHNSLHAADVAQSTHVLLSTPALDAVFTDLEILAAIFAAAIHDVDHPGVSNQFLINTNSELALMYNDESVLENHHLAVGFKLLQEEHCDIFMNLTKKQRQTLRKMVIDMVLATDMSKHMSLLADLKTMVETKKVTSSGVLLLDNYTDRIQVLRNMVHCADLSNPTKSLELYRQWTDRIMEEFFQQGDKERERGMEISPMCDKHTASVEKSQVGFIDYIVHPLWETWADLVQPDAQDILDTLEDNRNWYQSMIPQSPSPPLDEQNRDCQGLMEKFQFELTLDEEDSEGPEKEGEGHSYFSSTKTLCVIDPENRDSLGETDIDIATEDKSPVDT
Cytochrome P450 1A2 (Homo sapiens), sequence (P05177 whole entry, looked up): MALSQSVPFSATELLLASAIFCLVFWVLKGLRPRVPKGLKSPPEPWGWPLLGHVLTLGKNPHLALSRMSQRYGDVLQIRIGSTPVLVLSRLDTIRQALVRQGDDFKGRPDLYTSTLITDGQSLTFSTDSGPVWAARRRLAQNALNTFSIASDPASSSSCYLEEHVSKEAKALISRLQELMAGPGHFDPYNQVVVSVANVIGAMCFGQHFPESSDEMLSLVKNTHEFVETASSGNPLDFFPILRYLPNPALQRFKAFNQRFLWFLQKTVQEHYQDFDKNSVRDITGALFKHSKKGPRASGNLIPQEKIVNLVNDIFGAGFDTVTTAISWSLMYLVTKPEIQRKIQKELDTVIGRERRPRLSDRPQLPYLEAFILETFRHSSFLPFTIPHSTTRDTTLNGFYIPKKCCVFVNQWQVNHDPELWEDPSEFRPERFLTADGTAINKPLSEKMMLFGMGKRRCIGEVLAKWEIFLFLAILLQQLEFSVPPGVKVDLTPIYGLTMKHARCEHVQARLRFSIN
Lysosomal acid glucosylceramidase (Homo sapiens), sequence (P04062 whole entry, looked up): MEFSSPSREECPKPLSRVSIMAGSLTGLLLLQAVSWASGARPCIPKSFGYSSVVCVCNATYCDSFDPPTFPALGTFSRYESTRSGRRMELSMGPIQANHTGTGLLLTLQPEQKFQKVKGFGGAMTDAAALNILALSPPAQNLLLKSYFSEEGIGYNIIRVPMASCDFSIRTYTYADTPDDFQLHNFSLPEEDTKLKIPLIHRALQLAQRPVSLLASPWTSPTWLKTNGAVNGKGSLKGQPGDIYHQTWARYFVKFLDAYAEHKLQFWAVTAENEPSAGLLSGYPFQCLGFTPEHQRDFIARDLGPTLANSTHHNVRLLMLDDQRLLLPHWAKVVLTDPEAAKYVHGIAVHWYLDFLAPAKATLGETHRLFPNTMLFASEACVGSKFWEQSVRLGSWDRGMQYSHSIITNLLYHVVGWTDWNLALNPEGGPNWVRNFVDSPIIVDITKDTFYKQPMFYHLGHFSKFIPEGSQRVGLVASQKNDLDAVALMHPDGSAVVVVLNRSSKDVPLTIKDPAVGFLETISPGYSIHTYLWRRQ
Glucocorticoid receptor (Homo sapiens), sequence (P04150 whole entry, looked up, the tested form may be a part): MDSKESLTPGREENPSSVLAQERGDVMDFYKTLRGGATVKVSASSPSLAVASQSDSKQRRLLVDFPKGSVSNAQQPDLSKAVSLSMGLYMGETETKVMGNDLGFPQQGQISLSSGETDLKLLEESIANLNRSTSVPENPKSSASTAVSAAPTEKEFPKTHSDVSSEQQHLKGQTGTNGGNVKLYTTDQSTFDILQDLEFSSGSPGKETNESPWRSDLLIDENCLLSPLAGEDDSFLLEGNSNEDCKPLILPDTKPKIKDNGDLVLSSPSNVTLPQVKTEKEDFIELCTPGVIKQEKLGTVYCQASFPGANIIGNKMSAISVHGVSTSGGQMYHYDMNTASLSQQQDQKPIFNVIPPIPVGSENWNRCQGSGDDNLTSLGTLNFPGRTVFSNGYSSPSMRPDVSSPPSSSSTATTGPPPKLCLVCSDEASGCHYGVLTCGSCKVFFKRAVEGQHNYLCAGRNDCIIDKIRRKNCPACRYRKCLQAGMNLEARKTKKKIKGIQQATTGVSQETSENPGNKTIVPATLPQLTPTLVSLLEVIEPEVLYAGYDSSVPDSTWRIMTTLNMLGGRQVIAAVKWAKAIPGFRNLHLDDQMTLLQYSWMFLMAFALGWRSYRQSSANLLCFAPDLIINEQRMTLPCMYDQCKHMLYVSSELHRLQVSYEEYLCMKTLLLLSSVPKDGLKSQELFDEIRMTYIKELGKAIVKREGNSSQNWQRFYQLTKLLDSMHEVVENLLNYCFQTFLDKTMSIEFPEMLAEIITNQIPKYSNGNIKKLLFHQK
Cytochrome P450 3A4 (Homo sapiens), sequence (P08684 whole entry, looked up): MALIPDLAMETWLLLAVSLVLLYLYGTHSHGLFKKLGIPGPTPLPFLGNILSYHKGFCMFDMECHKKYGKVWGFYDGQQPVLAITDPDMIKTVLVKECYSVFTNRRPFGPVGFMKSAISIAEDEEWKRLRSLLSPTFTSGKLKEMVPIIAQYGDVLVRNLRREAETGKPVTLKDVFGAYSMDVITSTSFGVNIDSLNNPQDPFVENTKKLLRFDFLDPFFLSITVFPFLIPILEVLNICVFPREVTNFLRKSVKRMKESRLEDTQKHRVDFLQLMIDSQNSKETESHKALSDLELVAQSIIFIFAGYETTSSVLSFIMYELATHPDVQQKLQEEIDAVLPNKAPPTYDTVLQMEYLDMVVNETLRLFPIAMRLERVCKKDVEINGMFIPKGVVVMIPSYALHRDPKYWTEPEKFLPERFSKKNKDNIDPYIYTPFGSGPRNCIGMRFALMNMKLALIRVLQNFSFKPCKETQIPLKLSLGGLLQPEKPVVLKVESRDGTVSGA

O=C(c1cnccn1)N1CCC2(CC1)CCN(c1ccncc1)CC2
3.08%: max response [7, 16]
inactive: Potency [1] > 11.4 µM | activity change, negative = inhibition [2] 15.7% | activity, negative = inhibition [3] 2.83% | Potency [4] > 46 µM | Potency [5] | Potency [6] | activity change, negative = inhibition [7] 2.66% | outcome [8]
8.09%: max response [7, 17]

CN(C)C(=O)c1ccc(-c2nc(NCc3cccs3)c3ccccc3n2)cc1
inactive: Potency [1] > 11.4 µM | activity change, negative = inhibition [10] 28.9% | activity, negative = inhibition [3] -25% | Potency [11] > 46 µM | Potency [4] > 46 µM | Potency [5] | Potency [12] | Potency [13] | outcome [14] | activity change, negative = inhibition [7] 12.5% | outcome [8]
active: Potency [9] 12.6 µM
0.768%: max response [7, 16]
15.6%: max response [7, 17]

O=C(c1ccncc1)N1CCC2(CC1)CN(c1ccccn1)C2
0.68%: max response [7, 16]
inactive: Potency [1] > 11.4 µM | activity change, negative = inhibition [2] 24.8% | Potency [4] > 46 µM | Potency [5] | Potency [6] | activity change, negative = inhibition [7] 3.6% | outcome [8]
6.79%: max response [7, 17]

COc1ccc(C(=O)N2CCC3(CCN(CC(C)C)CC3)CC2)cc1
-10.1%: max response [7, 16]
inactive: Potency [1] > 11.4 µM | activity change, negative = inhibition [2] -18% | activity, negative = inhibition [3] -2.75% | Potency [4] > 46 µM | Potency [5] | Potency [6] | activity change, negative = inhibition [7] -2.62% | outcome [8]
-11.3%: max response [7, 17]

COc1ccccc1CN1CCC2(CC1)CCN(C(=O)c1cccc(F)c1)CC2
-4.91%: max response [7, 16]
inactive: Potency [1] > 11.4 µM | activity change, negative = inhibition [2] -13% | Potency [4] > 46 µM | Potency [5] | Potency [6] | activation [15] 21.3% | activity change, negative = inhibition [7] 2.42% | outcome [8]
-3.6%: max response [7, 17]

O=C(c1cccc(F)c1)N1CCC2(CC1)CN(c1ccccn1)C2
16%: max response [7, 17]
17.7%: max response [7, 16]
inactive: Potency [1] > 11.4 µM | activity change, negative = inhibition [2] 6.77% | activity, negative = inhibition [3] -12.3% | Potency [4] > 46 µM | Potency [6] | activity change, negative = inhibition [7] 6.42% | outcome [8]

COc1ccc(C(=O)N2CCC3(CCCN(Cc4ccc(C#N)cc4)C3)CC2)cc1
-1.58%: max response [7, 16]
-2.86%: max response [7, 17]
inactive: Potency [1] > 11.4 µM | activity change, negative = inhibition [2] 16.7% | activity, negative = inhibition [3] 2.1% | Potency [4] > 46 µM | Potency [5] | Potency [6] | activity change, negative = inhibition [7] -2.89% | outcome [8]

O=C(c1cccc(F)c1)N1CCC2(CCCN(c3ccncc3)C2)CC1
9.25%: max response [7, 16]
16.5%: max response [7, 17]
inactive: Potency [1] > 11.4 µM | activity change, negative = inhibition [2] 8.58% | activity, negative = inhibition [3] -8.19% | Potency [5] | Potency [6] | activity change, negative = inhibition [7] 3.69% | outcome [8]

COC(=O)N1CCC2(CCCN(C(=O)Nc3cccc(C#N)c3)C2)CC1
16%: max response [7, 16]
23.7%: max response [7, 17]
inactive: Potency [1] > 11.4 µM | activity change, negative = inhibition [2] -0.449% | Potency [4] > 46 µM | Potency [5] | Potency [6] | Potency [12] | activity change, negative = inhibition [7] 4.6% | outcome [8]

O=C(c1csnn1)N1CCC2(CCCN(c3ccncc3)C2)CC1
inactive: Potency [1] > 11.4 µM | activity change, negative = inhibition [2] -17.6% | activity, negative = inhibition [3] -10.5% | Potency [4] > 46 µM | Potency [5] | Potency [6] | activity change, negative = inhibition [7] -0.384% | outcome [8]
-0.685%: max response [7, 17]
0.465%: max response [7, 16]

COCC(=O)N1CCC2(CC1)CCN(c1ncccn1)CC2
17.5%: max response [7, 17]
11.8%: max response [7, 16]
inactive: Potency [1] > 11.4 µM | Potency [9] | activity change, negative = inhibition [10] 16.6% | activity, negative = inhibition [3] -0.157% | Potency [4] > 46 µM | Potency [5] | Potency [6] | activity change, negative = inhibition [7] 3.55% | outcome [8]

COc1ccc(C(=O)N2CCC3(CCN(Cc4ccc(C#N)cc4)CC3)CC2)cc1
inactive: Potency [1] > 11.4 µM | activity, negative = inhibition [3] 0.785% | Potency [4] > 46 µM | Potency [5] | Potency [6] | activity change, negative = inhibition [7] 1.02% | outcome [8]
16.6%: max response [7, 16]
active: Potency [9] 12.6 µM
21%: max response [7, 17]

COc1ccccc1CN1CCCC2(CCN(S(=O)(=O)c3ccccc3)CC2)C1
inactive: Potency [1] > 11.4 µM | activity change, negative = inhibition [2] 0.799% | activity, negative = inhibition [3] 1.94% | Potency [4] > 46 µM | Potency [5] | Potency [6] | activation [15] -6.58% | activity change, negative = inhibition [7] 0.969% | outcome [8]
-4.49%: max response [7, 16]
1.25%: max response [7, 17]

CC(C)CN1CCC2(CC1)CCN(C(=O)c1ccco1)CC2
-0.576%: max response [7, 16]
inactive: Potency [1] > 11.4 µM | activity change, negative = inhibition [2] 10.1% | activity, negative = inhibition [3] -2.71% | Potency [4] > 46 µM | Potency [5] | Potency [6] | activity change, negative = inhibition [7] -0.991% | outcome [8]
1.45%: max response [7, 17]

CCNc1ncc2ncc(=O)n(C[C@H]3CCCO3)c2n1
17.2%: max response [7, 17]
inactive: Potency [1] > 11.4 µM | activity change, negative = inhibition [10] -20% | Potency [11] > 9.22 µM | Potency [4] > 46 µM | Potency [5] | activity change, negative = inhibition [7] 1.57% | outcome [8]
active: Potency [9] 10 µM
16.3%: max response [7, 16]
